Assay outcomes: PubChem BioAssay, National Center for Advancing Translational Sciences (NCATS)
The list is not random: actives were taken first. Their share in the collection is about 1.3%.
PTHR1 agonist = qHTS for PTHR1 Agonists: Primary Screen; Parathyroid hormone/parathyroid hormone-related peptide receptor (Homo sapiens), Q03431; HEK293 GP2 PTHR1 cells, GloSensor cAMP luminescence, 1 h; Potency, µM (doses to about 115 µM), for the others: at the top dose activation, actives largely listed as activators; 410,000 compounds, 0.075% hits; AID 743266, 2014; note: potency is the fitted concentration of half-maximal effect; nearly all actives have a fitted effect of over 55% in size
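HEK-293-derived GP2 cells expressing PTHR1 and a GloSensor cAMP reporter, 3,000/well, plated overnight, given luciferin plus IBMX (each 0.5 mM as added) for 1 h at 37 °C, then compound for 1 h at 37 °C. Luminescence was read after 15 min at room temperature.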
PINK1 modulator = A Quantitative High throughput Screen to Identify Chemical Modulators of PINK1 Expression; PINK1 immunofluorescence, high-content cytometry, 24 h; Potency, µM (highest dose often 76.6 µM), inactives show top-dose activation (PINK1 increase), usual class: activators; 410,000 compounds, 0.2% hits; active = well fitted activation curve with a large enough effect; inconclusive = small, poorly fitted or top-dose-only effect; cell line not stated here; note: potency is the fitted concentration of half-maximal effect; % of control where 0% means no effect; nearly all actives have a fitted effect of over 65% in size
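Measures PINK1 amount and localization on or inside mitochondria by immunofluorescence. Stable cells get compounds at 5 concentrations for 24 hours before fixation and staining; CCCP controls included.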
12-LOX inh = Primary qHTS assay for inhibitors of human arachidonate 12S-lipoxygenase (ALOX12): Round 2 | purified 12hLO, xylenol orange hydroperoxide absorbance | Potency, µM (titrated, usually from 108 µM), for the others: at the highest dose activity change, negative = inhibition, usual class: inhibitors | 580,000 compounds, 1.1% hits; note: potency is the fitted concentration of half-maximal effect; % is set by controls: 0 for no effect and ±100 for the full control effect
Target sequence (P18054 whole entry, looked up): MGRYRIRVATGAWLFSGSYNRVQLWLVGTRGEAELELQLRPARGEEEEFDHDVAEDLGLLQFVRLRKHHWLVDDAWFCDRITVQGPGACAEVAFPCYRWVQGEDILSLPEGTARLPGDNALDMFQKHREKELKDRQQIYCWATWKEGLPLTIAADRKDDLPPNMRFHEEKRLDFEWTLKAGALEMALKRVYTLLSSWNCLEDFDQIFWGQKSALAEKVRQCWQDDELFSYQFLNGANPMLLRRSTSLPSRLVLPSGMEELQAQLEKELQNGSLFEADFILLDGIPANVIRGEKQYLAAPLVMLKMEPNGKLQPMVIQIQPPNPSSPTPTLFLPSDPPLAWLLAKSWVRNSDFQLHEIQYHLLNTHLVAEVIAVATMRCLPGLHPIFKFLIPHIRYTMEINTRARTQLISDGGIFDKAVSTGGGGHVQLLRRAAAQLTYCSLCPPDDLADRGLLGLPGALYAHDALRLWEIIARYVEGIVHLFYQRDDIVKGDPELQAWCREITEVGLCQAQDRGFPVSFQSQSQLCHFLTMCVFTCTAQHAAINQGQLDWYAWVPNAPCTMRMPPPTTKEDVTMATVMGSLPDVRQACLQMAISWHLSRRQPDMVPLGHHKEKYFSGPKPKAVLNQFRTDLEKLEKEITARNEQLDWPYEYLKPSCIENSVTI
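Purified human 12hLO (150 nM final) in 25 mM Hepes, 0.01% Triton X-100, pH 7.0 was preincubated 15 min at room temperature with compound. Then 40 uM arachidonic acid was added, 30 min. Hydroperoxide was read by Fe-XO absorbance ratio 573/405 nm.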
Giardia killer = Small Molecules that selectively kill Giardia lamblia: qHTS; Giardia lamblia trophozoite viability; activity change, % at 7.66 µM, hits read low; 340,000 compounds, 0.15% hits; in the data active = activity change below about -80%; inconclusive = between about -30% and that limit;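 note: parasites exposed to compound for two days anaerobically before the ATP read; % is set by controls: 0 for no effect and ±100 for the full control effect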
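Viability, read as ATP luminescence: trophozoites at 100 cells/well, compound added, 48 hrs anaerobic at 37 deg C, then 15-30 min room-temperature development before reading.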
miR-21 act = qHTS Assay for Modulators of miRNAs and/orActivators of miR-21; 340,000 tested, under 10 active; Potency, µM (series often up to 38.3 µM), inactives show at the top dose activity change, positive = activation, hits mostly activators; AID 2288, 2010; HeLa miR-21 FLuc reporter, luciferase, 48 h;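 note: % of control where 0% means no effect; miR-21 action dims this reporter so a rising signal means less miR-21 action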
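Using DMEM plus 10% FBS, HeLa miR-21-FLuc cells are incubated with test compounds (final up to about 40uM) for 48 hours; firefly luciferase signal is then imaged following reagent-mediated lysis.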
ERG-DNA inh = qHTS for Small Molecule Inhibitors of the ERG Ets/DNA interaction. fluorescence polarization, His-ERG Ets domain / labelled DNA. 370,000 compounds, 0.028% hits. Potency, µM (highest dose often 76.9 µM), without a hit: top-dose FP activity, negative = inhibition, actives largely listed as inhibitors. AID 624246, 2012; active = well fitted inhibition curve with a large enough effect in the polarisation, with a control signal flat; inconclusive = small, poorly fitted or top-dose-only effect, or effect the other way, or a change in a side signal; inactive = no such curve, though single readings can be large or run the other way; the % refers to the polarisation;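 note: polarization taken with two DNA probes labelled with fluorescein and Texas red; potency is the fitted concentration of half-maximal effect; % of control where 0% means no effect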
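His-tagged ERG Ets domain (1 uM in the protein solution; 300mM KCl, 50mM Tris-HCl, 1mM EDTA, 1mM DTT, pH 7.5) received compound, then a probe mix of 5 nM fluorescein-DNA and 100nM Texas-615-DNA. Fluorescence polarization was read for both dyes.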
The depositor's hits bear a star; i = inactive; ? = inconclusive; . = no result given; ! = not active in a repeat; [ ] = dose if it differs, or a comment. Unless noted, calls come from the whole dose curve; as a rule, active = well fitted curve in the direction sought with a large enough effect; inconclusive = small, poorly fitted or top-dose-only effect, or another doubt; inactive = no such curve, though single readings can be large; an effect the other way counts as inactive or inconclusive.

SMILES	PTHR1 agonist	PINK1 modulator	12-LOX inh	Giardia killer	miR-21 act	ERG-DNA inh
Cc1ccc(-c2csc(Nc3ccccn3)n2)cc1C	.	.	32µM*	.	.	.
CC[C@](N)(CCC(=O)O)C(=O)O	.	.	2.8µM*!	.	.	.
C/C(=N\NC(=S)NCc1ccccc1)c1ccc(C(C)(C)C)cc1	i	14%	35µM*	-16	0%	5%
CCCCC[C@@H]1C=C(C(=O)O)[C@H](c2ccc(Br)cc2)N1S(=O)(=O)c1ccc(C)cc1	-7%	0%	35µM*	10	.	-3%
CCc1nc2ccc(C(=O)NCc3cccs3)cn2c1N(CCC(C)C)CCN(C)C	i	4%	9%	.	.	.
CC(O)CC(=O)NOCc1ccccc1 (stereo not given)	-18%	-1%	-1%	-8	.	-18%
COC(=O)C(C)OC(=O)c1ccc(OC)c2ccccc12 (stereo not given)	.	.	39%	.	.	.
CCCCN(Cc1cc2ccccc2[nH]c1=O)S(=O)(=O)c1ccc(C)cc1	i	3%	312%	1	17%	-5%
COC(=O)CCCn1cc(CN2CC(N3CCN(Cc4cccc(C)c4)CC3)CS2(=O)=O)nn1 (stereo not given)	-15%	-1%	7.1µM*	.	.	.
CC(C)Cn1c(SCc2cc(=O)n3[nH]cc(C#N)c3n2)nnc1-c1ccccc1F	.	.	-39%	.	.	.
N#CC1=C2SCN(c3ccc(F)cc3)CN2C(=O)CC1c1cccc(F)c1 (stereo not given)	-7%	-1%	6.3µM*	-1	-2%	1%
CCN1/C(=C/C(C)=C/c2sc3ccccc3[n+]2CC)Sc2ccccc21	-35%	5%	35µM*!	-6	?	.
Cc1ccc(CS(=O)(=O)c2ncn[nH]2)cc1	i	-1%	-10%	-1	-1%	-1%
Cc1cc(CNC(=O)c2cccc3c2C(=O)c2ccc(-c4ccc(F)cc4OCc4ccccc4)cc2S3(=O)=O)c(C(F)(F)F)o1	13%	1%	45µM*	-6	.	-4%
COc1cc2c(cc1OC)CN(C(=O)CN(C)S(=O)(=O)c1ccc(NC(C)=O)cc1)CC2	-6%	-2%	-25%	-2	0%	3%
O=C(Nc1ccc(SC(F)F)cc1)c1cc(-c2ccccc2)nc2ccccc12	.	.	40µM*	.	.	.
CS(=O)(=O)c1ccc(NCCc2ccc(S(N)(=O)=O)cc2)c([N+](=O)[O-])c1	i	-3%	11%	-9	4%	-9%
CCCCNc1nc(-c2ccc3c(c2)CC(=O)N3)cs1	.	.	32µM*	.	.	.
CNc1ccc(Br)cc(C(=O)/C=C/c2ccc(OC)cc2)c1=O	-26%	14%	32µM*	-5	9%	-18%
COc1cccc(C(c2sc3nc(C)nn3c2O)N2CCc3ccccc3C2)c1 (stereo not given)	-20%	2%	32µM*	7	-6%	6%
COc1ccc(S(=O)(=O)N2CCCCC2c2cc(C(=O)Nc3ccccc3Cl)no2)cc1 (stereo not given)	-43%	2%	-18%	.	.	.
COc1cccc(/C=N/NC(N)=S)c1OCc1cccc(Cl)c1	-18%	1%	35µM*	5	?	-6%
N#C/C(=C/c1ccc2c(c1)OCO2)C(=O)Nc1ccc(O)cc1	-51%	4%	1%	-3	1%	5%
CC(C)C(=O)Nc1ccc([C@H]2OCC(=O)N(Cc3ccccc3)[C@@H]2CO)cc1	.	.	19%[176 µM]	.	.	.
COC(=O)C1=C(C)N(Cc2ccc(Br)cc2)C(=S)NC1c1ccc(OC)cc1 (stereo not given)	.	.	45µM*	.	.	.
SMILES	PTHR1 agonist	PINK1 modulator	12-LOX inh	Giardia killer	miR-21 act	ERG-DNA inh
O=C(NC1CCCCC1)C(C1CC1)n1c(=O)c(-c2ccco2)nc2ccccc21 (stereo not given)	-25%	.	?	.	.	.
COc1cc(=O)n2c(c1C(=O)Nc1ccc(Br)cc1F)CCCC2	.	.	20µM*	.	.	.
Cc1ncc([N+](=O)[O-])n1CCOC(=O)c1cc(Cl)cc(Cl)c1N	-6%	0%	32µM*	-86*	-18%	-2%
CCOC(=O)C1CCCN(C(=O)c2cc(-c3ccncc3)nc3ccccc23)C1 (stereo not given)	-14%	20%	2%	-5	.	8%
Cc1ccc(S(=O)(=O)NC(=O)c2ccc(-c3ccc(C)c4ccccc34)o2)cc1	-36%	1%	35µM*	35	-12%	-3%
O=[N+]([O-])C(/C=C(\Cl)[N+](=O)[O-])=C(N1CCCCC1)N1CCCCC1	-6%	-1%	-5%	-82*	0%	-20%
Cc1cc(CN2CCN(c3ccc(F)cc3)CC2)cs1	i	1%	?	.	1%	-10%
COc1ccc(-n2cc(C(=O)c3cc(Cl)ccc3O)cc(C#N)c2=O)cc1	-13%	?	?	8	14%	0%
C#CCN(C[C@@H]1[C@@H](OC(=O)NC2CCCC2)[C@@H](OC(=O)NC2CCCC2)CN(C(=O)OC(C)C)N1C(=O)OC(C)C)S(=O)(=O)c1ccc(C)cc1	-4%	2%	13%	.	.	.
CN=c1scc(-c2ccccc2F)n1/N=C/c1ccc[nH]1	-93%	3%	-22%	?	?	28%
CNC(=O)Nc1ccc(C)n(CC(=O)NCc2cccc(Cl)c2)c1=O	.	.	18%	.	.	.
S=C(NCc1ccccc1)NCc1cccc(CNC(=S)NCc2ccccc2)c1	-13%	-1%	32µM*	11	?	2%
N#Cc1cccc(-c2nccc(-n3ccnc3)n2)c1	.	0%	25µM*	.	.	.
Cc1cc(Br)ccc1NC(=O)CSc1nc2cc([N+](=O)[O-])ccc2o1	.	.	18µM*	.	.	.
CCc1nnc(NS(=O)(=O)c2ccc(NC(=S)NC(=O)c3cccnc3)cc2)s1	i	3%	?	4	-11%	-6%
CCOC(=O)/C=c1\s/c(=C\c2ccc3cc(OC)ccc3c2)c(=O)n1CC(=O)NCc1ccc2c(c1)OCO2	i	20µM*	-3%	-6	4%	0%
